Laboratory results reported in PubChem BioAssay.
Calls of active or inactive are those of the source.

Key:
[1] = anti-His antibody binders, primary screen, artefact control for SMM control protein annotation, biochemical, small-molecule microarray, 635 nm fluorescence (AID 1128); conditions: anti-His Alexa647 antibody binding, higher = more signal;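 further: score merges feature fluorescence with signal-to-noise for each printed compound spot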
[2] = test system: Human papillomavirus type 1a E7 protein (residues 1-88); assay: HPV1a E7 small-molecule binders, primary screen, biochemical, small-molecule microarray, residues 1-88, 635 nm (AID 1129); conditions: small-molecule microarray binding, fluorescence 635 nm; higher = more signal
[3] = target: Focal adhesion kinase 1 (Homo sapiens) (UniProt Q05397); assay: small-molecule microarray binders of FAK, primary screen, biochemical, 635/667 nm fluorescence, BSA, DTT (AID 1130); conditions: PTK2 binding, 635 nm fluorescence, higher = more signal;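 further: composite of spot emission at 667 nm and signal to noise over triplicate slides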
[4] = test system: Fibrinogen (Alexa647-labelled); assay: fibrinogen binders on compound microarrays, profiling panel, artefact control for SMM control-protein annotation, biochemical, small-molecule microarray, 635/667 nm fluorescence (AID 1131); conditions: fibrinogen-A647 binding fluorescence, higher = more signal;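 further: z-score merges 667 nm fluorescence with per-spot signal-to-noise over triplicate slides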
[5] = target: Follistatin (Homo sapiens) (UniProt P19883); assay: follistatin binders on small-molecule microarrays, primary screen, biochemical, small-molecule microarray, 635/667 nm fluorescence (AID 1132); conditions: FST binding, 635 nm fluorescence, higher = more signal
[6] = target: Fibroblast growth factor 2 (Homo sapiens) (UniProt P09038); assay: FGF2 binders on small-molecule microarrays, primary screen, biochemical, small-molecule microarray, 635/667 nm fluorescence (AID 1133); conditions: small-molecule microarray binding, FGF2, fluorescence 635/667; higher = more signal
[7] = mitochondrial membrane potential change in A549 cells, profiling panel, cell-based, JC-1 fluorescence, basal, 24 h, 100 nL (AID 1138); conditions: higher = more signal;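 further: A549 lung adenocarcinoma cells under basal conditions with no added stimulus; test concentration not given here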
[8] = test system: Lefty1; assay: Lefty1 binders on small-molecule microarrays, primary screen, biochemical, small-molecule microarray, 635/667 nm fluorescence (AID 1139); conditions: small-molecule microarray binding, fluorescence 635/667; higher = more signal
[9] = test system: wheat germ agglutinin (Triticum aestivum), Alexa647-labelled; assay: wheat germ agglutinin binders on compound microarrays, profiling panel, artefact control for SMM control-protein annotation, biochemical, small-molecule microarray, 635/667 nm fluorescence (AID 1140); conditions: WGA-A647 binding, 635 nm fluorescence, higher = more signal;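 further: score merges 667 nm feature emission with signal to noise over triplicate slides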
[10] = target: Luciferin 4-monooxygenase (Photinus pyralis) (UniProt P08659); assay: firefly luciferase enzyme inhibitors, primary screen, biochemical, luminescence, purified enzyme, 2006 set (AID 1141); conditions: SteadyGlo luminescence, 30 min, higher = more signal, called active from +8 up or from −8 down;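 further: cell-free assay with purified firefly luciferase at 100 ng per well in PBS; test concentration not given here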
Chain of Luciferin 4-monooxygenase (Photinus pyralis) (P08659 whole entry, looked up): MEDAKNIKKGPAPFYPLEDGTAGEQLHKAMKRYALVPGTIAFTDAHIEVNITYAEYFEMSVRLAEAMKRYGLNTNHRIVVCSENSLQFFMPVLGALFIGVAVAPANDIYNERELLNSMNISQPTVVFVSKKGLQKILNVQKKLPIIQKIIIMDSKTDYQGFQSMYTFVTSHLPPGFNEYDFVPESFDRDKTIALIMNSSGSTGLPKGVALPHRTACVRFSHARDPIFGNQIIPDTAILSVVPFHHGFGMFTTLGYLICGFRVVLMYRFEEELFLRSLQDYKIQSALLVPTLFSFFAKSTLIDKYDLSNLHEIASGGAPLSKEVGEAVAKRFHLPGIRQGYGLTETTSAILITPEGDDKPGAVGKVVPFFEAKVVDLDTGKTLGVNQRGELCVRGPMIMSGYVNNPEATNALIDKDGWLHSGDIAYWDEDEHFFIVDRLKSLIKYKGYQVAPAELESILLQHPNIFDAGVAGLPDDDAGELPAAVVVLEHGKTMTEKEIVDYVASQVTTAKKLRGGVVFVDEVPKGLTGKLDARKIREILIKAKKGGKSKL

Chain of Follistatin (Homo sapiens) (P19883 whole entry, looked up): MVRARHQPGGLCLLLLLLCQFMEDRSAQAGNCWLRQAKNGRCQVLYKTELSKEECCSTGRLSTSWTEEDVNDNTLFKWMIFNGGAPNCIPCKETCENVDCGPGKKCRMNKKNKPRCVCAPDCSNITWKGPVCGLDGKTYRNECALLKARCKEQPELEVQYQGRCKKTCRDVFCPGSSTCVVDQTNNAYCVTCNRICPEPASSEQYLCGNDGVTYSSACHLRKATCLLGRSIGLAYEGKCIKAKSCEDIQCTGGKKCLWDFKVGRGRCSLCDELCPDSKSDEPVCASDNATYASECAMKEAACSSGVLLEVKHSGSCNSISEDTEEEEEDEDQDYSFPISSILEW
Chain of Focal adhesion kinase 1 (Homo sapiens) (Q05397 whole entry, looked up): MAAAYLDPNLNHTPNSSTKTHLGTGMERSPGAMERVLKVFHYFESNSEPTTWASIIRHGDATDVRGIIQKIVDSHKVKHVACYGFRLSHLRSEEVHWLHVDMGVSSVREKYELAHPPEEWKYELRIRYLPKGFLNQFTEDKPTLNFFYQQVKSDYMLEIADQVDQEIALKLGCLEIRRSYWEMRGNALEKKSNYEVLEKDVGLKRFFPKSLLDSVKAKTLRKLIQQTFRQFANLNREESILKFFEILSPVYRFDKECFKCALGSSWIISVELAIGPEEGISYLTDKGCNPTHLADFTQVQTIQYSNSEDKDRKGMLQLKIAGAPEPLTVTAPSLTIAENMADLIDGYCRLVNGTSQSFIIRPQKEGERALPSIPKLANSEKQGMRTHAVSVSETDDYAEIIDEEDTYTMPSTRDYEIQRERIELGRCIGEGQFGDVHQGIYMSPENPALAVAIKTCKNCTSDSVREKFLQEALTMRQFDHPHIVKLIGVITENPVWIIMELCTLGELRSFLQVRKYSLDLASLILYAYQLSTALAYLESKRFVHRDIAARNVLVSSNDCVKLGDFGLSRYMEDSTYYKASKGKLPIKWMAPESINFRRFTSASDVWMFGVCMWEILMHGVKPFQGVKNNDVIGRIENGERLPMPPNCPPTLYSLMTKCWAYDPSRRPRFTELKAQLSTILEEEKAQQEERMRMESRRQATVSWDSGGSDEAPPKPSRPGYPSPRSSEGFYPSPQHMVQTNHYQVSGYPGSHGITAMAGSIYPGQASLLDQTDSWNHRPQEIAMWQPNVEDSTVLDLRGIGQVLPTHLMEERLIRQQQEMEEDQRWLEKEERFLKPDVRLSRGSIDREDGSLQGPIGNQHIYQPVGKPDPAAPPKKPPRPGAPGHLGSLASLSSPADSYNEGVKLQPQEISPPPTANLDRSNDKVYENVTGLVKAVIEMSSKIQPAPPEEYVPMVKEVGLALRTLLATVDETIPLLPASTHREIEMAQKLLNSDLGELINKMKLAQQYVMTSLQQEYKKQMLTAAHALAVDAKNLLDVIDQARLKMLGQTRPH
Chain of Fibroblast growth factor 2 (Homo sapiens) (P09038 whole entry, looked up): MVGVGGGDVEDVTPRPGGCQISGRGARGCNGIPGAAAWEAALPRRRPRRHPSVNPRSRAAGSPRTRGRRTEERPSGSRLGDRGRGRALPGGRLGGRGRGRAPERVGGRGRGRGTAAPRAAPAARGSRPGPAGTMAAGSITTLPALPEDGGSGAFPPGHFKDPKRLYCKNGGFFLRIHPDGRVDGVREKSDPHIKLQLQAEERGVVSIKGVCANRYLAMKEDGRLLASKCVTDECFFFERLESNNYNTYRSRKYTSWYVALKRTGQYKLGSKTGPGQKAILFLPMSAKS

Row | SMILES | composite z-score [1] | composite z-score [2] | composite z-score [3] | composite z-score [4] | composite z-score [5] | composite z-score [6] | z-score [7] | composite z-score [8] | composite z-score [9] | z-score [10]
1 | O=C1[C@H]2[C@H]3[C@H](O)[C@H](O)CC(=NOCc4ccccc4)[C@@H]3CC[C@H]2C(=O)N1Cc1ccccc1 | -0.0529 | 0.719 | 0.166 | -0.757 | 0.371 | 0.47 | -0.806 | 0.597 | 0.0885 | 1.09 (inactive)
2 | CCOC(=O)[C@H](Cc1ccccc1)NC(=O)CCC1CC(OC(=O)NCc2ccc3c(c2)OCO3)CC2(CCCC(COC(=O)NCc3cccc(C(F)(F)F)c3)O2)O1 (stereo not given in full) | 1 | 0.355 | -0.15 | -0.416 | 0.916 | 1.01 | -0.659 | 0.955 | 0.229 | 0.794 (inactive)
3 | C[C@@H]1C=CCC(=O)OC[C@H](C)C(=O)OC[C@H]2O[C@H]1C=C[C@H]2O | -0.31 | -0.307 | -0.174 | 0.303 | 0.208 | 0.577 | 0.328 | 0.781 | 0.59 | -1.1 (inactive)
4 | CC(CCN1CCc2nc(-c3ccccc3)c(-c3ccccc3)cc2C1)=NOC[C@@H](C)[C@H](OCc1ccccc1)C(C)C | 1.45 | -1.69 | 0.123 | -0.242 | -1.45 | -1.14 | 0.436 | -0.677 | -0.469 | -1.09 (inactive)
5 | C=C(COC)/C(=C/C[C@H](OC(=O)c1ccncc1)c1ccc(CO)o1)c1cc(C(=O)OC)ccc1OC | 1.38 | 1.12 | -0.113 | -0.0921 | 1.22 | 1.32 | -0.713 | 1.14 | 0.113 | -0.448 (inactive)
6 | O[C@@H](Cc1ccccc1)[C@H]1C2C=CCCC(c3ccccc3)=C2CN1Cc1cccc(Cl)c1 (stereo not given in full) | 0.607 | 1.14 | -0.0839 | 0.43 | 0.995 | 0.251 | 2.09 | 0.625 | 0.875 | -2.22 (inactive)
7 | Cn1c(=O)n2n(c1=O)[C@H]1[C@H](O)[C@@H]3O[C@@H]3C(=NOC[C@@H](O)COCc3ccco3)[C@H]1CC2 | -0.272 | 0.722 | 0.0225 | 0.617 | 0.357 | 0.468 | 0.596 | 0.777 | -0.0253 | -0.508 (inactive)
8 | NC(=O)NCC#Cc1ccc2c(c1)[C@]1(C(=O)N2)[C@H](c2ccc(O)cc2)N2[C@H](c3ccccc3)[C@H](c3ccccc3)OC(=O)[C@H]2[C@@H]1C(=O)N1CCCCCCC1 | 0.687 | 0.564 | -0.222 | 0.161 | 1.34 | 0.25 | 0.296 | 1.02 | 0.604 | 0.363 (inactive)
9 | CCCCC(=C=CC[C@H](O)c1ccccc1OCCO)C[C@H](O)COCc1ccccc1 | -1.29 | -0.138 | 0.329 | -0.256 | 0.103 | 0.189 | 0.544 | -0.0107 | -0.142 | -0.676 (inactive)
10 | CCc1cccc(NC(=O)O[C@H]2[C@H](OC(=O)Nc3ccc4c(c3)OCO4)[C@@H](OC(=O)Nc3ccc4c(c3)OCO4)[C@@H](OC)O[C@@H]2CO)c1 | 0.646 | 1.25 | -0.106 | 0.992 | 1.03 | 0.528 | -0.321 | 1.36 | 0.809 | -7.34 (inactive)
11 | O=C1C2C=CC(C(O)c3ccc([N+](=O)[O-])cc3)N(Nc3ccc([N+](=O)[O-])cc3)C2C(=O)N1c1ccccc1 (stereo not given) | 0.953 | 1.24 | 0.719 | 0.952 | -0.0127 | -0.519 | -1.95 | -0.139 | 1.37 | 0.319 (inactive)
12 | CCOC(=O)[C@H](Cc1ccccc1)NC(=O)CCC1CC(OC(=O)NCc2ccc3c(c2)OCO3)CC2(CCCC(COC(=O)NCC3CCCCC3)O2)O1 (stereo not given in full) | 0.273 | 1.18 | 0.188 | 0.91 | 0.904 | 0.48 | 0.491 | 0.876 | 0.206 | 0.986 (inactive)
13 | CCOC(=O)NN=C1C[C@@H](O)[C@@H](O)[C@@H]2[C@@H]3C(=O)N(C4CCCCC4)C(=O)[C@@H]3CC[C@@H]12 | 0.327 | -0.18 | 0.287 | 0.5 | 0.267 | 0.365 | 0.497 | 0.319 | 0.0034 | -0.182 (inactive)
14 | CC(CCN1CCc2nc(-c3ccccc3)c(-c3ccccc3)cc2C1)=NOC(C)CN1CCCCc2nc(C)c(C)cc21 (stereo not given) | 0.605 | 0.791 | 0.718 | 0.845 | 0.47 | 0.489 | 1.52 | 0.593 | 0.264 | -0.0959 (inactive)
15 | Cc1ccc(F)cc1S(=O)(=O)N[C@@H]1CCN(Cc2ccc(CC(C)C)cc2)C1 | -0.016 | -0.381 | 0.132 | 0.129 | 0.111 | -0.367 | -0.391 | 0.163 | 0.0831 | 0.886 (inactive)
16 | CN1C(=O)C2C=CC(C(O)C(c3ccccc3)c3ccccc3)N(NC(=O)OC(C)(C)C)C2C1=O (stereo not given) | 1.88 | 1.18 | 0.666 | 0.973 | 1.03 | 0.0319 | -0.0852 | 0.895 | 1.09 | -0.0519 (inactive)
17 | C=CC[C@@H]1C=C[C@H](ON=C(C)CCN2CCc3nc(CC)c(CC)cc3C2)[C@@H](CO)O1 | 0.242 | -0.202 | -0.191 | -1.5 | 1.3 | 0.466 | 2.17 | 1.48 | 0.0749 | 0.624 (inactive)
18 | CO[C@@H]1COC(=O)CC=C[C@@H](C)COC(=O)[C@H](COCc2ccccc2)NC(=O)CC=C[C@H]1C | -0.105 | -1.04 | -0.765 | -1.55 | 1.24 | 1.73 | -0.378 | 1.57 | -0.672 | -0.336 (inactive)
19 | CCCC[C@@H](O)C1=C(C)C[C@H]2C(=O)N(Cc3ccccc3)C(=O)[C@H]2[C@H]1CO | 0.314 | 0.0359 | -0.0945 | -0.0897 | 0.438 | 0.828 | 0.923 | 0.492 | -0.423 | -0.467 (inactive)
20 | C=CCOC(=O)[C@H]1[C@@H]2C(=O)O[C@@H](c3ccccc3)[C@@H](c3ccccc3)N2[C@@H](c2ccc(OCCOC(=O)[C@H]3C[C@H]4C(=O)N[C@@H](Cc5ccccc5)C(=O)N4[C@H]3c3ccc(O)cc3)cc2)[C@]12C(=O)Nc1ccccc12 | 2.22 | 1.13 | 1.23 | 0.51 | 1.46 | 1.67 | -1.58 | 1.46 | 0.654 | -2.01 (inactive)
21 | CCOC(=O)[C@H](Cc1ccccc1)NC(=O)CCC1CC(OC(=O)NCc2ccc3c(c2)OCO3)CC2(CCCC(COC(=O)NCc3ccccc3)O2)O1 (stereo not given in full) | 1 | 1.12 | -0.108 | 0.347 | 0.725 | 0.69 | 1.64 | 0.688 | 0.335 | 0.66 (inactive)
22 | COCC1=C2[C@@H](CCc3ccccc3)OB(O)C[C@@H]2n2c(=O)n(-c3ccccc3)c(=O)n2C1 | 0.241 | -0.028 | -0.0493 | -0.434 | 0.133 | 0.506 | 0.581 | 0.336 | -0.228 | -1.19 (inactive)
23 | CCN1C(=O)[C@H]2[C@H]3[C@H](O)[C@H](O)CC(=NOC[C@@H](C)[C@H](OCc4ccccc4)C(C)C)[C@@H]3CC[C@H]2C1=O | 0.0486 | 0.472 | -0.0745 | 0.58 | -0.0316 | -0.109 | -0.925 | 0.192 | 0.564 | 0.646 (inactive)
24 | O=C(CS)NCCCCCNC(=O)[C@@H]1C[C@@H]2C(=O)N[C@@H](Cc3ccccc3)C(=O)N2[C@@H]1c1ccc(O)cc1 | 2.33 | 1.21 | 0.661 | -0.0141 | 1.31 | 1.29 | -0.208 | 0.233 | 0.304 | -3.79 (inactive)
25 | CC(C)CN1CCc2nc(-c3ccccc3)c3c(c2CC1)CO[C@@H](C)C3 | 0.21 | 0.103 | 0.101 | 0.418 | 0.587 | 0.478 | 0.186 | 0.435 | 0.22 | -0.227 (inactive)
26 | CC(C)[Si]1(C(C)C)O[C@@H](c2ccccc2)c2cc(C3CC3)nc(-c3ccccc3)c21 | -0.829 | -0.466 | -0.925 | 0.412 | -0.165 | -0.246 | -0.271 | -0.198 | 0.105 | -0.471 (inactive)
